Among the data in PubChem BioAssay AID504523 (Broad Institute, 2011) are inhibition values, retold here.

“And” between values parts separate entries of the source, which are not always exact repeats. Identical values can stand only once. In all, about 340,000 compounds went through this assay and about 490 (0.14%) were called active. No stated cut-off is given here; in the data, active means inhibition above about 12%; inconclusive means no clear call, values can overlap the other calls; inactive means below about 7.3%. This excerpt belongs to a sample that is enriched for actives. Where a structure was tested more than once in an assay, its records may differ in their call.

Kelch-like ECH-associated protein 1 (Homo sapiens), sequence (Q14145 whole entry, looked up, the tested form may be a part): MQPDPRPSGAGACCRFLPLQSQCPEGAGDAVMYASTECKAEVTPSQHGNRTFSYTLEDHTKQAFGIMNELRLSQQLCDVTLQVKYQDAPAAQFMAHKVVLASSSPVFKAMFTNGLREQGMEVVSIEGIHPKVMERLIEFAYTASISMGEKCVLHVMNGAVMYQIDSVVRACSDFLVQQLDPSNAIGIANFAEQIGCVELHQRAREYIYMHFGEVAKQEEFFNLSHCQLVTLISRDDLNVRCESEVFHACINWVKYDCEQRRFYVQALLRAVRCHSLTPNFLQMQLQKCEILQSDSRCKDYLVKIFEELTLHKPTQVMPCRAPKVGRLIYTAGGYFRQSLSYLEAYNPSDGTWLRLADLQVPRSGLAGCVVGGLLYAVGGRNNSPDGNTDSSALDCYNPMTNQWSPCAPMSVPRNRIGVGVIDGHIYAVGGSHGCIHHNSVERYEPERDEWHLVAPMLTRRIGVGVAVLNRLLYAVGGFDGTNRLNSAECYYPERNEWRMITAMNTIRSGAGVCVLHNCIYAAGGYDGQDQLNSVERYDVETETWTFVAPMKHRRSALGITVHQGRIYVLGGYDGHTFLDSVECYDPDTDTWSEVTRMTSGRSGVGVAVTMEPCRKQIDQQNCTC

This assay addresses Kelch-like ECH-associated protein 1 (Homo sapiens) (UniProt Q14145). The experiment in a line: Keap1-Nrf2 protein-protein interaction inhibitors, primary screen, biochemical, fluorescence polarization, single point (AID 504523).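 Further: human Keap1 Kelch domain with fluorescein labeled Nrf2 9mer peptide probe; 0% = neutral control wells and 100% = peptide positive control.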 Particulars: Keap1 Kelch-Nrf2 peptide fluorescence polarization, 1536-well; at 9.4 µM; stronger effect = higher value. (In fluorescence polarisation assays a small probe gives low polarisation when free and higher when bound to something large.)
With `COc1ccc(N2C(=O)C(O)C2c2ccc(C)cc2)cc1` (centres undefined), the inhibition – broadly, the drop in the measured response relative to a control, in per cent – is -3.41% (inactive).

Turning to `CCCCC(=O)Nc1ccc(C(=O)NCCCn2ccnc2)cc1`, the inhibition is -4.02% (inactive).

`S=C(Nc1cccnc1)Nc1ccccn1`: the inhibition is 0.955% (inactive).

On to `CCC(C)(C)c1ccc(Oc2ccc(NC(=O)COC(=O)C3=COCCO3)cc2)cc1`, for which the inhibition was 1.96% (inactive).

With `CCC1CCC2(CC1)NC(=O)N(CC(=O)Nc1ccc(OC)cc1)C2=O` (centres undefined), the inhibition is -5.89% (inactive).

With `O=C(Nc1ccccn1)C1CCN(S(=O)(=O)c2ccc3c(c2)OCCO3)CC1`, the inhibition is 24.3% (active).

On to `O=C(c1c(F)cccc1Cl)N1CCN(S(=O)(=O)c2ccc3c(c2)OCCCO3)CC1`, for which the inhibition was -0.841% (inactive).

For `COCCOC(=O)c1sc(=S)n(CCOC)c1N`, the inhibition is -0.978% (inactive).

`COC(=O)c1sc(N)c(C(=O)OC)c1COC(=O)CNS(=O)(=O)c1ccc(C)cc1`: the inhibition was 2.32% (inactive).

Regarding `O=C1CC(c2ccccc2)C(c2ccccc2)=NN1` (centres undefined), the inhibition is -8.87% (inactive).

Consider `CN(C)C(=S)N=c1ssc(=S)n1Cc1ccco1`, for which the inhibition is -0.0433% (inactive).

Take `CCCCCNC(=O)C1c2ccccc2Oc2ccccc21`: the inhibition was -1.43% (inactive).

With `O=C1c2cccc3c([N+](=O)[O-])ccc(c23)C(=O)N1CC1CCCO1` (centres undefined), the inhibition was -6.02% (inactive).

Take `Cc1nc2ccccn2c1C(=O)NN=C1CCN(C)CC1`: the inhibition is -3.6% (inactive).

With `Cc1cccc(NS(=O)(=O)c2ccc(C)c(C(=O)NCC(c3ccccc3)N(C)C)c2)c1` (centres undefined), the inhibition is 46.2% (active).

On to `CC1(C)CC(=O)C(C2=NC(C)(C)Cc3ccccc32)=C(O)C1`, for which the inhibition was -1.79% (inactive).

Turning to `CCCCNC(=O)C1CCCN(S(=O)(=O)c2ccc(S(=O)(=O)NCC(C)C)cc2)C1` (centres undefined), the inhibition is -0.397% (inactive).

With `COc1ccc(/C=N/Nc2ncnc3sc4c(c23)CCCC4)cc1O`, the inhibition is -9.16% (inactive).

`Cc1cc(=O)oc(C)c1C(=O)NC1CC(C)(C)NC(C)(C)C1`: the inhibition is -0.963% (inactive).

`Cc1ccc(NC(=O)CSc2sc3c(O)cc(=O)[nH]c3c2C#N)cc1C`: the inhibition was -7.74% (inactive).

As to `COc1ccccc1NC(=O)CSc1nnc(Cn2nnc(-c3ccccc3)n2)n1-c1ccccc1`, the inhibition was 0.652% (inactive).

As for `COc1ccc(Cl)cc1NC(=O)CN(C)C(=O)c1ccc2n[nH]nc2c1`, the inhibition is 0.863% (inactive).

In the case of `CCOC(=O)c1nn(-c2cccc(C)c2)cc1C(=O)c1ccccc1`, the inhibition is 3.24% (inactive).

For the compound `CC(=O)Nc1ccc(S(=O)(=O)NNC(=O)CCc2ccccc2)cc1`, the inhibition is -9.19% (inactive).

`Cc1c(C(=O)NC(=S)NCc2cccnc2)oc2ccccc12`: the inhibition was -0.251% (inactive).

As for `CN(CCOc1ccc(CC2SC(=O)NC2=O)cc1)c1ccccn1` (centres undefined), the inhibition was 44.6% (active) and -1.69% (inactive).

Consider `Brc1ccc(C2=CC(c3ccco3)n3ncnc3N2)cc1` (centres undefined), for which the inhibition is 36.1% (active).

For `CN(C(=O)CC1C(=O)NCCN1Cc1ccc(F)cc1Cl)C1CCCCC1` (centres undefined), the inhibition is -12.6% (inactive).

Turning to `CC(C)(O)C#Cc1ncc(C(F)(F)F)cc1Cl`, the inhibition was 2.69% (inactive).

Turning to `CCOc1cc(CNCc2ccccn2)ccc1OCC(=O)NC(C)(C)C`, the inhibition was -3.19% (inactive).

Regarding `c1ccc(CN=C2Nc3ccccc3CS2)nc1`, the inhibition was -0.423% (inactive).

In the case of `COCCCNC(=O)C1CCC(CNS(=O)(=O)c2ccc(OC)cc2)CC1` (centres undefined), the inhibition is 0.471% (inactive).

In the case of `O=C(O)CC(CC(=O)N1CCOCC1)c1ccccc1` (centres undefined), the inhibition was -1.3% (inactive).

Consider `Cc1nc(SCC(=O)NC2CCCCC2C)c(C#N)c(C)c1C` (centres undefined), for which the inhibition is -1.86% (inactive).

Take `Cc1ccc(Nc2cc(C)nc3c(C)ccc([N+](=O)[O-])c23)cc1`: the inhibition is -0.384% (inactive).

Regarding `COc1ccc(CCn2c(NN=C3CCCC3)nc3c2c(=O)[nH]c(=O)n3C)cc1`, the inhibition is 1.25% (inactive).

Take `Cc1ccc(-n2c(CNc3ccc(F)cc3)nnc2SCC(=O)N2CCOCC2)cc1`: the inhibition was -5.07% (inactive).

Turning to `CCN1/C(=C\c2ccc3ccccc3[n+]2CC)Sc2cc(C)ccc21`, the inhibition was 15.5% (active).

Consider `CC(OC(=O)c1ccccc1OCc1ccc(Cl)cc1)C(N)=O` (centres undefined), for which the inhibition is -6.61% (inactive).

Regarding `Cc1ccc(F)cc1NC(=O)N1CCCN(c2ccc(C(F)(F)F)cn2)CC1`, the inhibition was -5.94% (inactive).

Turning to `COc1ccc(C(CNC(=O)c2cc(S(=O)(=O)Nc3cccc(C)c3)ccc2C)N2CCCC2)cc1` (centres undefined), the inhibition was -2.75% (inactive).

Regarding `Cc1noc(C)c1COC(=O)Cn1c(C)nc2ccccc21`, the inhibition was 1.41% (inactive).

With `O=C(O)CC(c1ccccc1)n1cnnn1` (centres undefined), the inhibition was -4.84% (inactive).

With `Oc1ccc(-c2nc3ccccc3nc2-c2ccc(O)cc2O)c(O)c1`, the inhibition was 5.29% (inactive).

Regarding `COC(C[C@H](O)CC(=O)COCc1ccccc1)OC`, the inhibition is -0.107% (inactive).

With `O=S(=O)(c1cccs1)N1CCN(CCOc2ccccc2)CC1`, the inhibition was -5.25% (inactive).

Consider `CCOC(=O)C1(Cc2ccc(Cl)cc2)CCN(C(=O)C2=NNC(=O)CC2)CC1`, for which the inhibition is 0.91% (inactive).

`Cc1cccc(C2c3c(n(C)c(=O)n(C)c3=O)N=C3c4ccccc4C(=O)C32)c1` (centres undefined): the inhibition was -0.0535% (inactive).

Turning to `Cc1nn(C)c(C)c1Sc1ccccc1N`, the inhibition is -2.63% (inactive).

As to `O=C(/C=C/c1cc2c(cc1Br)OCO2)NCc1ccc(Cl)cc1`, the inhibition was -0.718% (inactive).

For the compound `Cc1onc(-c2ccc(Cl)cc2)c1-c1ccnn1S(=O)(=O)c1ccc(Cl)cc1`, the inhibition is -1.71% (inactive).

In the case of `O=C(Nc1cccc(S(=O)(=O)N2CCOCC2)c1)C12CC3CC(CC(C3)C1)C2`, the inhibition is 1.77% (inactive).

Turning to `CCOc1cc(C2C(C(=O)OC(C)C)=C(C)NC3=C2C(=O)CCC3)cc([N+](=O)[O-])c1O` (centres undefined), the inhibition is -4.98% (inactive).

As for `COc1cccc(NC(=O)CN(C)C(C)C(=O)Nc2ccc(C#N)cc2)c1` (centres undefined), the inhibition is 4.55% (inactive).
